Data published in PubChem BioAssay (NCI).
Compounds without any hit were thinned out: in the full panel of roughly 79,000, 15% have a hit. Unmarked numbers belong to inactive results. Activity calls are given as the source filed them. Cut-off read from the data, not from the text of the source: active = growth inhibition above about 70%; inactive = the rest.

Experiments:
[1] = NCI Yeast Anticancer Drug Screen. Data for the rad52 strain (AID 147);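 note: 0% = growth of vehicle-treated control cultures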; settings: S. cerevisiae rad52 mutant growth inhibition, stronger effect = higher value
In short: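 Measured: yeast growth inhibition. System: strain with a defined DNA damage repair alteration. Reference: vehicle-treated control cultures.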

[2] = NCI Yeast Anticancer Drug Screen. Data for the rad50EPP+ strain (AID 151);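 note: 0% = growth of vehicle-treated control cultures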; settings: S. cerevisiae rad50 mutant strain, stronger effect = higher value
In short: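 One strain with a rad50 alteration (rad50EPP+) was compound-treated, its growth then compared to that of vehicle controls.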

[3] = NCI Yeast Anticancer Drug Screen. Data for the mgt1 strain (AID 153); settings: S. cerevisiae mgt1 mutant growth inhibition, stronger effect = higher value
In short: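 After exposure of the mgt1 yeast mutant to compound, growth was measured and reported as inhibition compared with vehicle controls.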

[4] = NCI Yeast Anticancer Drug Screen. Data for the rad50 strain (AID 155);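 note: 0% = growth of vehicle-only cultures of the same strain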; settings: S. cerevisiae rad50 strain growth inhibition, stronger effect = higher value
In short: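 Relative growth inhibition (compound vs vehicle) was measured in yeast with a defined repair-gene alteration.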

[5] = NCI Yeast Anticancer Drug Screen. Data for the mec2-1 strain (AID 157); settings: S. cerevisiae mec2-1 strain, stronger effect = higher value
In short: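 Test agents were screened against the mec2-1 yeast strain, with defined DNA repair or cell cycle alteration. Growth was scored as inhibition against vehicle-only controls.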

[6] = NCI Yeast Anticancer Drug Screen. Data for the rad14 strain (AID 159);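 note: 0% = growth of vehicle-treated control cultures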; settings: S. cerevisiae rad14 strain growth inhibition, stronger effect = higher value
In short: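 Screen for anticancer potential: a yeast strain altered in DNA damage repair is grown with compound, and reduced growth is quantified against vehicle controls.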

[7] = NCI Yeast Anticancer Drug Screen. Data for the sgs1 mgt1 strain (AID 161);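 note: 0% = growth of cultures given vehicle only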; settings: S. cerevisiae sgs1 mgt1 strain, stronger effect = higher value
In short: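 Test agents were incubated with a DNA-repair-mutant yeast strain. Growth was then read and compared against vehicle-treated controls.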

[8] = NCI Yeast Anticancer Drug Screen. Data for the CLN2oe strain (AID 163);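 note: 0% = growth of vehicle-only control cultures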; settings: S. cerevisiae CLN2oe strain, stronger effect = higher value
In short: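 Here, growth inhibition in a cell-cycle-altered yeast strain after compound exposure was quantified against vehicle control growth.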

[9] = NCI Yeast Anticancer Drug Screen. Data for the cln2 rad14 strain (AID 165);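 note: 0% = growth equal to vehicle treated cultures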; settings: S. cerevisiae cln2 rad14 strain, stronger effect = higher value
In short: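 Growth of compound-exposed yeast (cln2 rad14 genotype) measured and expressed as inhibition relative to vehicle.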

[10] = NCI Yeast Anticancer Drug Screen. Data for the bub3 strain (AID 167); settings: S. cerevisiae bub3 mutant strain, stronger effect = higher value
In short: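 Screening used yeast with an engineered genetic alteration affecting cell cycle control. Compound-exposed cultures were compared with vehicle cultures, and reduced growth was taken as inhibition.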

[11] = NCI Yeast Anticancer Drug Screen. Data for the wt2 strain (AID 169);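 note: 0% = growth of vehicle-treated yeast cultures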; settings: S. cerevisiae wt2 strain growth inhibition, stronger effect = higher value
In short: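 Genetically defined yeast strains from a DNA-repair/cell-cycle panel were used. Compound-exposed yeast growth was measured, and the inhibition was calculated relative to vehicle treatment.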

[12] = NCI Yeast Anticancer Drug Screen. Data for the mlh1 strain (AID 171);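 note: 0% = growth of vehicle-treated control cultures of the same strain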; settings: S. cerevisiae mlh1 strain growth inhibition, stronger effect = higher value
In short: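 Here the genetically defined yeast mutant is grown with each compound, and the extent to which its growth falls below that of vehicle-exposed cells is reported.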

[13] = NCI Yeast Anticancer Drug Screen. Data for the sgs1 strain (AID 173);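 note: 0% = growth of vehicle-only control cultures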; settings: S. cerevisiae sgs1 mutant, stronger effect = higher value
In short: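 Relative growth inhibition, referenced to vehicle, was determined in a yeast strain with a defined alteration affecting DNA damage repair or cell cycle control after compound exposure.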

[14] = NCI Yeast Anticancer Drug Screen. Data for the mlh1 rad18 strain (AID 175); settings: S. cerevisiae mlh1 rad18 strain growth inhibition, stronger effect = higher value
In short: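 In this whole-cell yeast screen, a strain with altered DNA damage repair is challenged with compound, and its growth is measured against matched vehicle-treated controls.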

[15] = NCI Yeast Anticancer Drug Screen. Data for the rad18 strain (AID 177); settings: S. cerevisiae rad18 mutant growth inhibition, stronger effect = higher value
In short: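 Screen uses a yeast strain with a defined lesion in DNA damage repair; compound effect is read as loss of growth compared to untreated vehicle cultures.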

[16] = at 5.0 µM (retest, dose inferred, filed as 0.5)
[17] = at 50.0 µM (retest, dose inferred, filed as 5.0)

Q: What does the source list for `CC(=O)N1C=Cc2c(c(C)c3c([nH]c4ccccc43)c2C)C1`?
A: growth inhibition ([1]; at 1.2 µM): 25%; growth inhibition ([1]; at 3.7 µM): 88% (active); growth inhibition ([1]; at 11.0 µM): 95% (active); growth inhibition ([1]; at 33.0 µM): 96% (active); growth inhibition ([1]; at 100.0 µM): 97% (active); growth inhibition ([2]; at 1.2 µM): 28%; growth inhibition ([2]; at 3.7 µM): 74% (active); growth inhibition ([2]; at 11.0 µM): 94% (active); growth inhibition ([2]; at 33.0 µM): 97% (active); growth inhibition ([2]; at 100.0 µM): 96% (active); growth inhibition ([3]; at 1.2 µM): 29%; growth inhibition ([3]; at 3.7 µM): 64%; growth inhibition ([3]; at 11.0 µM): 91% (active); growth inhibition ([3]; at 33.0 µM): 96% (active); growth inhibition ([3]; at 100.0 µM): 95% (active); growth inhibition ([4]; at 1.2 µM): 67%; growth inhibition ([4]; at 3.7 µM): 91% (active); growth inhibition [4, 16]: 82% (active); growth inhibition ([4]; at 11.0 µM): 95% (active); growth inhibition ([4]; at 33.0 µM): 96% (active); growth inhibition [4, 17]: 91% (active); growth inhibition ([4]; at 50.0 µM): 87.2% (active); growth inhibition ([4]; at 100.0 µM): 95% (active); growth inhibition ([5]; at 1.2 µM): -5%; growth inhibition ([5]; at 3.7 µM): 33%; growth inhibition [5, 16]: 12%; growth inhibition ([5]; at 11.0 µM): 81% (active); growth inhibition ([5]; at 33.0 µM): 91% (active); growth inhibition [5, 17]: 84% (active); growth inhibition ([5]; at 50.0 µM): 87.3% (active); growth inhibition ([5]; at 100.0 µM): 93% (active); growth inhibition ([6]; at 1.2 µM): 7%; growth inhibition ([6]; at 3.7 µM): 32%; growth inhibition ([6]; at 11.0 µM): 79% (active); growth inhibition ([6]; at 33.0 µM): 90% (active); growth inhibition ([6]; at 100.0 µM): 94% (active); growth inhibition [7, 16]: 16%; growth inhibition [7, 17]: 91% (active); growth inhibition ([7]; at 50.0 µM): 88% (active); growth inhibition ([8]; at 1.2 µM): 31%; growth inhibition ([8]; at 3.7 µM): 52%; growth inhibition ([8]; at 11.0 µM): 91% (active); growth inhibition ([8]; at 33.0 µM): 95% (active); growth inhibition ([8]; at 100.0 µM): 95% (active); growth inhibition [9, 16]: 24%; growth inhibition [9, 17]: 86% (active); growth inhibition ([9]; at 50.0 µM): 79.8% (active); growth inhibition ([10]; at 1.2 µM): 16%; growth inhibition ([10]; at 3.7 µM): 52%; growth inhibition [10, 16]: 14%; growth inhibition ([10]; at 11.0 µM): 90% (active); growth inhibition ([10]; at 33.0 µM): 95% (active); growth inhibition [10, 17]: 86% (active); growth inhibition ([10]; at 50.0 µM): 85.3% (active); growth inhibition ([10]; at 100.0 µM): 96% (active); growth inhibition ([11]; at 1.2 µM): 10%; growth inhibition ([11]; at 3.7 µM): 36%; growth inhibition ([11]; at 11.0 µM): 81% (active); growth inhibition ([11]; at 33.0 µM): 90% (active); growth inhibition ([11]; at 100.0 µM): 92% (active); growth inhibition ([12]; at 1.2 µM): 31%; growth inhibition ([12]; at 3.7 µM): 71% (active); growth inhibition ([12]; at 11.0 µM): 90% (active); growth inhibition ([12]; at 33.0 µM): 96% (active); growth inhibition ([12]; at 100.0 µM): 95% (active); growth inhibition ([13]; at 1.2 µM): -7%; growth inhibition ([13]; at 3.7 µM): 32%; growth inhibition ([13]; at 11.0 µM): 86% (active); growth inhibition ([13]; at 33.0 µM): 95% (active); growth inhibition ([13]; at 100.0 µM): 95% (active); growth inhibition [14, 16]: 44%; growth inhibition [14, 17]: 95% (active); growth inhibition ([14]; at 50.0 µM): 88.8% (active); growth inhibition ([15]; at 1.2 µM): 23%; growth inhibition ([15]; at 3.7 µM): 44%; growth inhibition ([15]; at 11.0 µM): 91% (active); growth inhibition ([15]; at 33.0 µM): 96% (active); growth inhibition ([15]; at 100.0 µM): 96% (active)
